In PubChem BioAssay AID1159580 (chemical genetic matrix, 2015):
In all, about 5,500 compounds went through this assay and about 2,000 (36%) were called active. Inconclusive results (about 18%) are left out. Rule as the data show it: active = normalized growth mostly below about 0.91 (no sharp cut-off); inconclusive = no clear call, values can overlap the other calls; inactive = mostly above about 0.92. The list shows a part of the results.

Assay: chemical genetic growth profiling, strain panel (AID 1159580);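 also: tested at 20 µM; growth read once vehicle control cultures reached saturation at 30 °C; 1 = growth at the plate median or of vehicle wells; lower values mean less growth of the strain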
Settings: S. cerevisiae deletion strains, growth OD

Measured: normalized growth

C[C@]12CCC(=O)C=C1CC[C@@H]1[C@@H]2[C@@H](O)C[C@@]2(C)[C@H]1CC[C@]2(O)C(=O)CO
inactive: locus YAL013W, strain DEP1, hits give low values 1 | locus YAL040C, strain CLN3, hits give low values 0.989 | locus YCL061C, strain MRC1 (second series), hits give low values 1 | locus YDR150W, strain NUM1, hits give low values 0.993 | locus YDR363W, strain ESC2, hits give low values 1.02 | locus YER002W, strain NOP16, hits give low values 0.986 | locus YMR307W, strain GAS1, hits give low values 1.01 | locus YNL153C, strain GIM3, hits give low values 1.01 | locus YNL175C, strain NOP13, hits give low values 0.99 | locus YNL224C, strain SQS1, hits give low values 0.995 | locus YNL322C, strain KRE1, hits give low values 1 | locus YOR083W, strain WHI5 (second series), hits give low values 1.01
